63 compounds from PubChem BioAssay AID588382 (National Center for Advancing Translational Sciences (NCATS), 2011) can be followed below.

About 150 (12%) of roughly 1,300 compounds were called active. About 30% were inconclusive and are not listed. Calls follow the shape of the dose curve; as a rule, active = well fitted cell-killing curve with a large enough effect; inconclusive = small, poorly fitted or top-dose-only effect, or effect the other way; inactive = flat fitted curve, though single readings scatter. The entries come from a sample that favours actives as a whole.
% is scaled to controls: 0 for no effect and ±100 for the full control effect; potency is read from the fitted curve at half-maximal effect.

This assay can be described thus: qHTS of small molecules that selectively kill Giardia lamblia: Hit Validation in HepG2 cytotox.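 Also: compound exposure lasted overnight at 37 deg C; nearly all actives have a fitted effect of over 55% in size.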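 As to activity change, negative = cytotoxicity: viability measured as cellular ATP by ATPLite luminescence.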 The following applies: cell viability; Potency: HepG2 cytotoxicity; series mostly up to 38.3 µM; activity change, negative = cytotoxicity: at the top concentration. An outline of the steps: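 HepG2 cells seeded and incubated overnight at 37 deg C, then 23 nL compound added by pintool and incubated overnight at 37 deg C. Viability read as ATP luminescence with ATPLite after 15 min at room temperature.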
With `CN1C(=O)/C(=C/c2ccc(O)c([N+](=O)[O-])c2)N(C)C1=S`, the “activity change, negative = cytotoxicity” value was 8.37% (inactive).

As for `O=C(c1ccc([N+](=O)[O-])o1)N1CCN(c2nc3ccc(F)cc3s2)CC1`, the “activity change, negative = cytotoxicity” value was -10.1% (inactive).

Turning to `O=[n+]1c2c(n([O-])c3cc(Br)ccc31)CCC2`, the “activity change, negative = cytotoxicity” value was 22.2% (inactive).

Take `CN(C)c1ccc2nsnc2c1[N+](=O)[O-]`: the “activity change, negative = cytotoxicity” value was 22% (inactive).

On to `O=[N+]([O-])c1ccc(CN2CCN(c3ccccc3Cl)CC2)o1`, for which the “activity change, negative = cytotoxicity” value was 9.64% (inactive).

Consider `Cc1ccc(CNC(=O)CSc2ccsc2[N+](=O)[O-])cc1`, for which the “activity change, negative = cytotoxicity” value is 11.7% (inactive).

`CCCC(=O)NC(=S)NNC(=O)c1ccc([N+](=O)[O-])cc1`: the “activity change, negative = cytotoxicity” value is 0.795% (inactive).

With `COC(=O)Nc1nc2ccc(C(=O)c3cccs3)cc2[nH]1`, the “activity change, negative = cytotoxicity” value was 20.5% (inactive).

As for `Cc1nc2c(ccc3nc(NC(=O)c4ccc5c(c4)OCCO5)sc32)s1`, the Potency is 1.85 µM (active).

On to `O=C(COc1cccnc1[N+](=O)[O-])NCc1cccs1`, for which the “activity change, negative = cytotoxicity” value is 7.57% (inactive).

Take `Cc1ccc(C(=O)Nc2ccc3c(c2)OCCO3)o1`: the “activity change, negative = cytotoxicity” value was -29% (inactive).

As to `Cc1ccnc(NC(=O)c2ccc3c(c2)OCO3)c1`, the Potency is 0.585 µM (active).

Take `Cc1ccc(S(=O)(=O)N2[C@@H](c3ccccc3)C(C(=O)O)=CC[C@H]2c2cccc(Cl)c2)cc1`: the “activity change, negative = cytotoxicity” value is 6.16% (inactive).

`O=c1[nH]c(=O)c2cc([N+](=O)[O-])cc([N+](=O)[O-])c2[nH]1`: the “activity change, negative = cytotoxicity” value was 26.1% (inactive).

As to `Cc1ccc2nc(NC(=O)C3CCCN(S(=O)(=O)c4cnc[nH]4)C3)sc2c1` (stereo not drawn), the “activity change, negative = cytotoxicity” value is 13% (inactive).

Turning to `O=C(NCc1ccccn1)C1CCCN(S(=O)(=O)c2cc(Cl)ccc2Cl)C1` (stereo not drawn), the Potency was 3.69 µM (active).

For the compound `Cc1ccc(S(=O)(=O)N2[C@@H](c3cccc(Cl)c3)C(C(=O)O)=CC[C@H]2c2cccc(Cl)c2)cc1`, the “activity change, negative = cytotoxicity” value was 6.73% (inactive).

On to `Nc1ncnc2c1ncn2C1O[C@H](CO)[C@@H](O)[C@@H]1O` (stereo partly drawn), for which the “activity change, negative = cytotoxicity” value is 12.7% (inactive).

As for `O=C(Nc1nnc(SCC(=O)N2CCOCC2)s1)c1ccccc1Cl`, the Potency was 2.07 µM (active).

In the case of `Cc1nn(-c2nc3ccccc3[nH]2)c(=O)c2ccccc12`, the Potency was 2.07 µM (active).

With `Cc1ccc(CNC(=O)c2cc(-c3ccccc3C)n(CC3CC(c4cccc([N+](=O)[O-])c4)=NO3)n2)cc1` (stereo not drawn), the “activity change, negative = cytotoxicity” value is -0.0005% (inactive).

Take `Cc1nc2ccccc2n1/N=C/c1ccc([N+](=O)[O-])s1`: the Potency was 16.5 µM (active).

As for `Cc1nc2ccccn2c1C(=O)N/N=C/c1ccc([N+](=O)[O-])o1`, the Potency was 14.7 µM (active).

Turning to `COc1ccccc1-n1cc2c([N+](=O)[O-])cc([N+](=O)[O-])cc2n1`, the “activity change, negative = cytotoxicity” value was 11.2% (inactive).

Take `N#Cc1c(Nc2ccccc2)[n+]([O-])c2ccc(Cl)cc2[n+]1[O-]`: the Potency was 3.29 µM (active).

Take `C/C(=N/NC(=O)C(O)(c1ccccc1)c1ccccc1)c1ccc([N+](=O)[O-])o1`: the “activity change, negative = cytotoxicity” value is -24.8% (inactive).

On to `O=C(COc1cccnc1[N+](=O)[O-])NCc1ccco1`, for which the “activity change, negative = cytotoxicity” value is 10.7% (inactive).

For `Cc1c(NC(=O)c2cc(-c3ccc(Cl)c(Cl)c3)on2)c(=O)n(-c2ccccc2)n1C`, the “activity change, negative = cytotoxicity” value was 4.57% (inactive).

For `Cc1ccc(Nc2ccc([N+](=O)[O-])nc2[N+](=O)[O-])cc1`, the “activity change, negative = cytotoxicity” value was 12.6% (inactive).

As for `CCOC(=O)CN1C(=O)S/C(=C/c2cccc([N+](=O)[O-])c2O)C1=O`, the “activity change, negative = cytotoxicity” value was 0.776% (inactive).

As to `CC(C)(C)c1ccc2c(c1)OC(C(=O)N/N=C/c1ccc([N+](=O)[O-])o1)CO2` (stereo not drawn), the “activity change, negative = cytotoxicity” value is -12.1% (inactive).

For the compound `O=C(O)c1cccc(S(=O)(=O)N(Cc2ccccc2)c2ccccc2Cl)c1`, the “activity change, negative = cytotoxicity” value is 12.9% (inactive).

On to `N#C/C(=C(/O)c1ccc([N+](=O)[O-])o1)c1nc2ccccc2[nH]1`, for which the Potency was 3.69 µM (active).

Take `CC(C)CNC(=S)NC(=O)c1csc([N+](=O)[O-])c1`: the “activity change, negative = cytotoxicity” value was -0.544% (inactive).

As to `CC1CCCN(C(=O)c2ccc([N+](=O)[O-])o2)C1` (stereo not drawn), the “activity change, negative = cytotoxicity” value was -11.8% (inactive).

As to `O=[N+]([O-])c1cc(S(=O)(=O)Nc2cccc(Cl)c2)ccc1N/N=C/c1ccc(N2CCOCC2)cc1`, the “activity change, negative = cytotoxicity” value is 15.7% (inactive).

`O=[N+]([O-])c1c(C(Cl)Cl)nn(-c2ccccc2)c1N1CCOCC1`: the “activity change, negative = cytotoxicity” value was -27.2% (inactive).

On to `COC(=O)c1cc(NC(=O)c2cc(C(C)(C)C)nn2Cc2ccc(F)cc2)ccc1N1CCOCC1`, for which the “activity change, negative = cytotoxicity” value was 0.619% (inactive).

For `O=C(COc1cccnc1[N+](=O)[O-])Nc1cccc(S(=O)(=O)N2CCCCC2)c1`, the “activity change, negative = cytotoxicity” value is 7.3% (inactive).

Turning to `COc1cc2sc(-c3ccccc3OC)c(-c3ccc(O)cc3)c2cc1OC`, the “activity change, negative = cytotoxicity” value is -0.122% (inactive).

Take `O=[N+]([O-])c1ccc(O/N=[N+](\[O-])N2CCCCC2)c([N+](=O)[O-])c1`: the “activity change, negative = cytotoxicity” value is -3.12% (inactive).

For `CCCc1nc2c(=O)n(C)c(=O)nc-2n(C)n1`, the Potency is 8.26 µM (active).

`O=C(COc1cccnc1[N+](=O)[O-])NCCc1ccc(Cl)cc1Cl`: the “activity change, negative = cytotoxicity” value was -9.72% (inactive).

With `O=[N+]([O-])c1ccc(CN2CCN(c3ccc(Cl)cc3)CC2)o1`, the “activity change, negative = cytotoxicity” value was 2.99% (inactive).

In the case of `COc1ccc(C(=O)c2c3ccc(C(F)(F)F)cc3[n+]([O-])n2CCCN)cc1`, the “activity change, negative = cytotoxicity” value was 17.3% (inactive).

As to `O=c1c2ccccc2nc(/C=C/c2ccc([N+](=O)[O-])o2)n1CCCO`, the Potency is 3.69 µM (active).

In the case of `CCOC(=O)c1nc(C(=O)NCc2ccc(C)cc2)nc2ccccc12`, the “activity change, negative = cytotoxicity” value is 18.3% (inactive).

`Cc1ncc([N+](=O)[O-])n1CCN1C(=O)c2ccccc2C1=O`: the “activity change, negative = cytotoxicity” value is 8.26% (inactive).

Consider `COc1ccc(-n2nc([N+](=O)[O-])c(=NCCc3cccc(C)c3)n2O)cc1`, for which the “activity change, negative = cytotoxicity” value was 5.18% (inactive).

For the compound `Cc1ncc([N+](=O)[O-])n1CCOC(=O)C12CC3CC(CC(C3)C1)C2`, the “activity change, negative = cytotoxicity” value is -0.852% (inactive).

In the case of `COc1ccc(C(=O)NC2CCN(S(=O)(=O)c3ccc(F)cc3)CC2)cc1`, the “activity change, negative = cytotoxicity” value was 12.2% (inactive).

As for `CN(C)/[N+]([O-])=N/Oc1ccc([N+](=O)[O-])cn1`, the “activity change, negative = cytotoxicity” value was 15% (inactive).

For the compound `Cc1cc(C2=NNC(=NC3CC3)SC2)c(C)n1-c1ccccc1F`, the Potency is 0.927 µM (active).

For `Nc1c(Cl)cc(C2=NCCn3c2c2ccc(C(F)(F)F)cc2[n+]3[O-])cc1Cl`, the “activity change, negative = cytotoxicity” value was -4.92% (inactive).

Consider `Cc1cc(C)c2nc(NC(=O)c3ccc([N+](=O)[O-])o3)sc2c1`, for which the “activity change, negative = cytotoxicity” value is 16.6% (inactive).

As for `O=C(NC(=S)Nc1ccc(CN2CCOCC2)cc1)c1ccc([N+](=O)[O-])cc1Cl`, the “activity change, negative = cytotoxicity” value is 8.14% (inactive).

`O=C(NNC(=O)c1cc(-c2ccncc2)nc2ccccc12)c1ccccc1O`: the “activity change, negative = cytotoxicity” value was -18.8% (inactive).

With `CCc1cccc(N=c2c([N+](=O)[O-])nn(-c3ccc4c(c3)OCCO4)n2O)c1`, the “activity change, negative = cytotoxicity” value is 4.33% (inactive).

For the compound `COC1C(OC(=O)/C=C/C=C/C=C/C=C/C(=O)O)CCC2(CO2)C1C1(C)OC1CC=C(C)C` (stereo not drawn) (tested in a mixture with another compound), the “activity change, negative = cytotoxicity” value is 21.4% (inactive).

Turning to `O=C(CNC(=O)c1ccccc1F)N/N=C/c1cc(Br)ccc1OCc1ccccc1`, the “activity change, negative = cytotoxicity” value was -8.87% (inactive).

Turning to `CC(=NN1CC(=O)NC1=O)c1ccc([N+](=O)[O-])o1`, the “activity change, negative = cytotoxicity” value is -8.95% (inactive).

With `O=[N+]([O-])c1nn(-c2ccc3c(c2)OCCO3)n(O)c1=NC1CCN(Cc2ccccc2)CC1`, the “activity change, negative = cytotoxicity” value was -1.51% (inactive).

As for `O=Nc1c2ccc[nH]c-2c2ccc([N+](=O)[O-])cc12`, the “activity change, negative = cytotoxicity” value was 10.8% (inactive).
